Here are results for 27 molecules from PubChem BioAssay (EPA / NIEHS).

For orientation: AC50 means the concentration at which the activity in the assay is half-maximal.

“And” between values parts separate entries of the source, which are not always exact repeats. Equal values may be shown once. The source made the active and inactive calls. How the source made its calls: active means hit-call score of the fitted dose curve at least 0.9, where 1 is the maximum; inactive means score below 0.9.

Read-out in this experiment: Interleukin-1 alpha (IL1a), IL1A (gene 3552)
Briefly: BSK_KF3CT_IL1a: BioMAP Diversity Plus: KF3CT Assay for Interleukin-1 alpha (IL1a) Biomarker Activity (AID 2283070). The conditions noted are these: primary human keratinocytes with fibroblasts; actives raise or lower the signal. How it is done:
BSK_KF3CT is a cell-based, multiplexed-readout assay that uses keratinocytes and foreskin fibroblasts, a human skin primary cell co-culture, with measurements taken at 24 hours after chemical dosing in a 96-well plate.BSK_KF3CT_IL1a is an assay component measured in the BSK_KF3CT assay. It measures IL-1a antibody related to regulation of gene expression using ELISA technology.Data from the assay component BSK_KF3CT_IL1a was analyzed into 1 assay endpoint. This assay endpoint, BSK_KF3CT_IL1a, was analyzed with bidirectional fitting relative to DMSO as the negative control and baseline of activity. Using a type of binding reporter, gain or loss-of-signal activity can be used to understand changes in the signaling as they relate to the gene IL1A. Furthermore, this assay endpoint can be referred to as a primary readout, because this assay has produced multiple assay endpoints where this one serves a signaling function. To generalize the intended target to other relatable targets, this assay endpoint is annotated to the cytokine intended target family, where the subfamily is interleukins.
The levels of cell surface (or secreted, indicated by the prefix "s") biomarker endpoints were measured by ELISA. Overt cytotoxicity to cells in confluent adherent cultures (all systems other than the BT system) was assessed by measuring total protein levels using sulforhodamine B (SRB) staining in parallel cultures at the time of biomarker measurements, indicated as SRB endpoints. For proliferation assays for adherent cell types, individual cell types are cultured at sub-confluence and relative cell numbers quantified by SRB staining at time points optimized for each system (48 h: 3C and CASM3C systems; 72 h: BT and HDF3CGF systems; 96 h: SAg system). SRB was performed by staining cells with 0.1% SRB after fixation with 10% TCA and reading wells at 560 nm.Viability and proliferation of PBMC (T cells) was quantified by Alamar Blue reduction for the SAg and BT systems. For PBMC viability (referred to as PBMC Cytotoxicity within the assay endpoint names), cells were plated (75,000/well in a 96-well plate) and then chemical samples added for 1 h before addition of activators, SEB and TSST-1 (20 ng/mL final concentration each). Cells were incubated for 90 h. Then, Alamar Blue (20 uL/well) (Invitrogen, Cat DAL1100) was added for 6 h, and the plates were read with a fluorescence microplate reader at 546/580 nm (excitation/emission). For PBMC proliferation, cells were plated and activated as above but incubated for only 16 h prior to addition of Alamar Blue. Plates were read after 6 h.
As for `CCCCCCCCCCC1CO1` (configuration not stated), the AC50 was 25.3 µM (active).

Turning to `COc1ccccc1Oc1c(NS(=O)(=O)c2ccc(C(C)(C)C)cc2)nc(-c2ncccn2)nc1OCCO`, the result was inactive.

Consider `Oc1cccc2ccccc12`, for which the outcome was inactive.

On to `C1CN(CCOCCN2CCOCC2)CCO1`, for which the result was inactive.

On to `CC[N+](CC)(CC(=O)Nc1c(C)cccc1C)Cc1ccccc1`, for which the result was inactive.

On to `CCC(C)=NO`, for which the outcome was inactive.

As to `Sc1nc2ccccc2s1`, the outcome was inactive.

Take `Cc1cccnc1`: the result was inactive.

For `O=[N+]([O-])c1cc(S(=O)(=O)Nc2ccccc2)ccc1Nc1ccccc1`, the concentration at half-maximal activity (AC50) was 31 µM (active) and 32.2 µM (active).

Take `CCCCCCCCCCCCCCCCCC[N+](C)(C)C`: the AC50 is 6.81 µM (active).

For `CC(C)CC(=O)CC(C)CC(C)C` (configuration not stated), the half-maximal activity concentration (AC50) was 35 µM (active).

As for `COc1cc(CNC(=O)CCCC/C=C/C(C)C)ccc1O`, the result was inactive.

In the case of `COc1ccc(C(=O)c2ccccc2O)c(O)c1`, the result was inactive.

On to `CN(C)CCC(c1ccc(Cl)cc1)c1ccccn1` (configuration not stated), for which the result was inactive.

In the case of `CC[N+](CC)(CC(=O)Nc1c(C)cccc1C)Cc1ccccc1` (tested in a mixture with another compound), the outcome was inactive.

As for `Cc1cc(-n2nc3ccc(Cl)cc3n2)c(O)c(C(C)(C)C)c1`, the outcome was inactive.

Regarding `O=C(C(=O)c1ccccc1)c1ccccc1`, the outcome was inactive.

For the molecule `CCCCCCC(O)CCCCCCCCCCC(=O)OC` (configuration not stated), the outcome was inactive.

For `CCCCCCCCCC/C=C/C1CC(=O)OC1=O` (configuration not stated), the result was inactive.

In the case of `CC(C)C1OCCN1CCOC(=O)NCCCCCCNC(=O)OCCN1CCOC1C(C)C` (configuration not stated), the result was inactive.

With `COC(=O)/C=C\C(=O)OC`, the result was inactive.

As for `CN(C)Cc1cc(C(C)(C)C)c(O)c(C(C)(C)C)c1`, the outcome was inactive.

In the case of `OC(C(F)(F)F)(C(F)(F)F)C(O)(C(F)(F)F)C(F)(F)F`, the concentration at half-maximal activity (AC50) is 52.7 µM (active) and 54 µM (active).

With `Cc1c(C(N)=O)cc([N+](=O)[O-])cc1[N+](=O)[O-]`, the result was inactive.

Consider `CN(C)c1ccc(C(c2ccccc2)c2ccc(N(C)C)cc2)cc1`, for which the result was inactive.

Take `CCC[Si](OC(C)=O)(OC(C)=O)OC(C)=O`: the outcome was inactive.

On to `CCCCC(CC)COC(=O)C=Cc1ccc(OC)cc1` (configuration not stated), for which the result was inactive.
